Screening data: PubChem, National Center for Advancing Translational Sciences (NCATS)
gsp ag – qHTS for Agonist of gsp, the Etiologic Mutation Responsible for Fibrous Dysplasia/McCune-Albright Syndrome: qHTS | gsp mutant cells, cAMP HTRF, 30 min | Potency, µM (highest dose often 76.9 µM), for the others: at the highest dose activation (cAMP increase), actives largely listed as activators | 340,000 compounds, 0.13% hits; active = well fitted activation curve with a large enough effect; inconclusive = small, poorly fitted or top-dose-only effect, or another doubt; inactive = no such curve, though single readings can be large or run the other way; cell line not stated here;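 also: phosphodiesterase inhibitor Ro 20-1724 added with compounds to block cAMP breakdown; potency is read from the fitted curve at half-maximal effect; nearly all actives have a fitted effect of over 60% in size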
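Cells in DMEM/10% FBS with G418 were pretreated with compounds in DMSO plus […] (300 uM stock) for 30 min at 37C. cAMP was measured by HTRF (cAMP-d2 plus anti-cAMP antibody-K) after 30 min at room temperature.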
RXFP1 agonist – qHTS Assay for Agonists of the Relaxin Receptor RXFP1; HEK293T-RXFP1 cAMP TR-FRET, 30 min; response scale: percent of porcine relaxin response, buffer zero; Relaxin receptor 1 (Homo sapiens), Q9HBX9; Potency, µM (highest dose often 57.5 µM), for inactives: at the top dose activation, actives largely listed as activators; 370,000 compounds, 0.3% hits; active = well fitted activation curve with a large enough effect; inconclusive = small, poorly fitted or top-dose-only effect; also: potency is read from the fitted curve at half-maximal effect; % is scaled to controls: 0 for no effect and ±100 for the full control effect; nearly all actives have a fitted effect of over 60% in size
Target sequence (Q9HBX9 whole entry, looked up): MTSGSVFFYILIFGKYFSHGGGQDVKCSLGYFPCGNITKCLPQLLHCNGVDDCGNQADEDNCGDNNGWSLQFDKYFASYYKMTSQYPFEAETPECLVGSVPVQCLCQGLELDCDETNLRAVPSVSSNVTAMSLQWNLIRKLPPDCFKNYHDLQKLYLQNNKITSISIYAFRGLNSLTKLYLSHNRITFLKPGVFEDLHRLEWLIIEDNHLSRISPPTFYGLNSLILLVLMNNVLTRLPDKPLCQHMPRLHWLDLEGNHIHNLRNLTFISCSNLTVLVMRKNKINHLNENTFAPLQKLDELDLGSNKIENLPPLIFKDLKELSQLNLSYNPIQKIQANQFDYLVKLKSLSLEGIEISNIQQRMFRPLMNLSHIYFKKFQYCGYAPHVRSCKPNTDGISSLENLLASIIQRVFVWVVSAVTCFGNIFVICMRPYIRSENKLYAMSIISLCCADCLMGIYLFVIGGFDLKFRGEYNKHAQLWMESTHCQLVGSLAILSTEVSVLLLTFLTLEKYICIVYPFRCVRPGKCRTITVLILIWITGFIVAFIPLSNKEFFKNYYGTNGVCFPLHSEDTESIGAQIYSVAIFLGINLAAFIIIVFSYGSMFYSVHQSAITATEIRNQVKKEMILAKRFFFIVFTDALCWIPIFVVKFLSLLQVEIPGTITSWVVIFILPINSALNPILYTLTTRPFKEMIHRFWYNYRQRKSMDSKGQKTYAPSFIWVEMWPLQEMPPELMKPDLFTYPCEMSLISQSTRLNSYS
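HEK293 cells stably expressing RXFP1, treated 30 min at 37C with compounds plus PDE4 inhibitor Ro 20174; cAMP measured by HTRF TR-FRET. Normalized to buffer and 29 nM porcine relaxin; EC50 by Hill fit.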
RXFP1 antag – qHTS Assay for Antagonists of the Relaxin Receptor RXFP1; activity change, negative = inhibition, % at 57.5 µM; AID 1259400, 2018; HEK293-RXFP1, relaxin-stimulated cAMP HTRF, 30 min; stronger effect = lower value; 350,000 compounds, 0.59% hits;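 active = activity change of -60% or lower, but not beyond a set lower limit; inconclusive = change between -60% and -40%, or beyond the set limit; inactive = change above -40%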; also: % is scaled to controls: 0 for no effect and ±100 for the full control effect
Giardia kill – Small Molecules that selectively kill Giardia lamblia: qHTS. activity change, % at 7.66 µM, hits read low. Giardia lamblia trophozoite viability. 340,000 compounds, 0.15% hits; in the data active = activity change below about -80%; inconclusive = between about -30% and that limit;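 also: parasites exposed to compound for two days anaerobically before the ATP read; % is scaled to controls: 0 for no effect and ±100 for the full control effect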
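Each well holds 100 Giardia trophozoites and compound. After two days (48 hrs) at 37 deg C in anaerobic conditions, ATP is quantified by luminescence.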
FBPA coupling cs – qHTS Assay for Inhibitors of Fructose-1,6-bisphosphate Aldolase from Giardia Lamblia: Coupling assay counterscreen; coupling enzyme system counterscreen, AmpLite Red fluorescence; activity change, negative = inhibition, % at 58.2 µM, hits read low; 290,000 compounds, 0.67% hits; AID 2472, 2010; in the data active = activity change below about -30%; also: % is scaled to controls: 0 for no effect and ±100 for the full control effect
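Activity here indicates interference with the coupling reaction, not aldolase inhibition. Compounds at 57.5 uM final met coupling enzymes for 10 min at RT; substrate and AmpLite Red detection followed, with a 525/598 nm fluorescence read after 20 min.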
gsp antag – qHTS for Antagonists of gsp, the Etiologic Mutation Responsible for Fibrous Dysplasia/McCune-Albright Syndrome: qHTS | 340,000 compounds, 0.4% hits | Potency, µM (series often up to 76.9 µM), without a hit: top-dose activity change, negative = inhibition, most hits filed as inhibitors | AID 624288, 2012 | gsp-mutant cells, cAMP HTRF, 30 min; calls by dose curve; cell line not stated here;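 also: intracellular cAMP measured with PDE inhibitor Ro 20-1724 present during compound exposure; potency is read from the fitted curve at half-maximal effect; % is scaled to controls: 0 for no effect and ±100 for the full control effect; nearly all actives have a fitted effect of over 65% in size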
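Cells in G418 medium, seeded 16-24 h, 37C; buffer exchange to DPBS + 1 mM CaCl2, 0.5 mM MgCl2, 0.05% BSA; cpds in DMSO + […] (300 uM stock), 30 min 37C; HTRF cAMP detection.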
* = called active by the depositor; ? = inconclusive; · = no result given; [ ] = another dose, or the depositor's remark. Sampled rows, rich in hits. Any-hit rate of the full collection: about 1.6%.

SMILES	gsp ag	RXFP1 agonist	RXFP1 antag	Giardia kill	FBPA coupling cs	gsp antag
Cc1ccc(-c2nc3ccccc3o2)cc1NC(=O)c1cccc2c(Cl)cccc12	·	3%	-18	·	·	·
Cc1ccc(S(=O)(=O)NCC(=O)NCc2cc(=O)n(C)c(=O)n2C)cc1C	8%	6%	-100*	-24	2	6%
CCCCN1C(=O)c2ccc(C(=O)Nc3ccc(C)c(S(=O)(=O)N(C)C)c3)cc2C1=O	-11%	1%	-13	-16	-6	28µM*
COc1cc(C(C)=O)ccc1OCC(=O)Nc1ccc(C)c(S(=O)(=O)N2CCCCCC2)c1	4%	12%	-18	-8	·	32µM*
O=C1C(F)=CC(COC(c2ccccc2)(c2ccccc2)c2ccccc2)OC1n1cc(F)c(=O)[nH]c1=O (stereo not given)	-4%	·	-84*	1	·	21%
CCOc1ccccc1NC(=O)CCS(=O)(=O)c1cccs1	?	0%	4	2	1	10%
O=C1C=C(Nc2ccccc2O)c2ccccc2C1=O	-36%	-1%	-11	-15	-60*	?
COc1ccccc1CC(Cc1nc2ccccc2[nH]1)c1nc2ccccc2[nH]1 (stereo not given)	?	2%	-67*	8	-6	-19%
O=C(NCCOC(=O)c1ccc(Cl)c(S(=O)(=O)N2CCCCC2)c1)c1ccncc1	15%	1%	-3	-1	3	40µM*
COc1ccc(NC(=O)c2ccc(-c3ccc([N+](=O)[O-])cc3)o2)cc1OC	8%	6%	-17	-1	-1	35µM*
O=C(NCC(c1ccc(F)cc1)N1CCOCC1)c1ccc([N+](=O)[O-])o1 (stereo not given)	-29%	·	2	-101*	·	-7%
O=C(Nc1cccc(NC(=O)c2cccs2)c1)c1ccc(Br)cc1	-29%	3%	-71*	16	0	-21%
CCCC[C@]12Cc3cc(OC)c(OC)cc3C(O1)C1=C(O2)C(=O)c2ccccc2C1=O	·	0%[11.5 µM]	·	·	-36*	·
Cc1ccc([C@H]2Nc3ccc(S(=O)(=O)Nc4cccc(Cl)c4C)cc3[C@H]3C=CC[C@H]32)cc1	·	2%	-62*	-22	·	·
O=C(Nc1ccc(S(=O)(=O)Nc2nccs2)cc1)c1cccc(N2C(=O)c3ccccc3C2=O)c1	8%	0%	-5	?	-1	-12%
COc1ccccc1OCC(=O)/C=C1/N(C)c2ccccc2C1(C)C	-9%[15.4 µM]	10%	-30	-6	-8	-43%
O=C(NN1C(=O)c2ccccc2NC1c1ccoc1)c1ccc([N+](=O)[O-])cc1 (stereo not given)	3%	4%	2	-2	3	-16%
Cc1nn(-c2ccccc2)c(C)c1NC(=O)COc1ccc(Br)cc1Cl	-2%[15.4 µM]	0%	?	-12	5	35µM*
C=CC1=C2C=C(C3CC3)N(C3CCCCC3)C=C2C(=O)C(C)(OC(=O)c2ccco2)C1=O (stereo not given)	·	·	·	·	-43*	·
C[C@H]1Oc2ccccc2C(=O)C1C(=O)c1ccccc1 (stereo not given in full)	23%	·	-19	2	·	-1%
COCCN1C=C2C(=O)C(C)(OC(=O)CCC(=O)OC)C(=O)C=C2C=C1C1CC1 (stereo not given)	·	0%	·	-15	-45*	-1%
O=c1cnc2cncnc2n1Cc1ccccc1Cl	·	·	·	·	1	·
CNC(=O)c1c(I)c(NC(C)=O)c(I)c(C(=O)O)c1I	·	·	6	·	·	·
COc1ccc(OCC(=O)NC(=S)Nc2ccc3c4c(cccc24)CC3)cc1	?	20µM*	13	-2	1	16%
O=C(CCn1c(=S)oc2ccccc21)Nc1cc([N+](=O)[O-])ccc1F	-31%	0%	14	18	-3	6%
SMILES	gsp ag	RXFP1 agonist	RXFP1 antag	Giardia kill	FBPA coupling cs	gsp antag
Nc1ccccc1-c1n[nH]c(=S)s1	?	28µM*	-14	-13	6	-17%
S=c1[nH]nc(SCc2ccccc2)c2[nH]cnc12	14µM*	·	59	-8	·	?
O=[N+]([O-])c1cc(Cl)ccc1N1CCCC1	10%	-3%	2	-9	2	7%
COc1ccccc1NC(=O)c1ccccc1NS(=O)(=O)c1cccs1	15%	0%	10	-3	10	-10%
CCN1CCN(C(c2cccs2)C(C)NC(=O)C(=O)N2CCCCC2)CC1 (stereo not given)	10%	1%	?	-2	·	10%
COc1ccc(C2c3ccsc3CCN2C(=O)NC(C)(C)C)cc1 (stereo not given)	0%	-3%	-4	1	0	32µM*
CCCCC(=O)N/N=C/c1ccc(Sc2cccc3cccnc23)o1	7%	0%	-13	-3	-35*	-21%
CCn1c(CSc2nccn2C)nc2cc(C(=O)O)ccc21	12%	1%	-3	-2	-36*	5%
CC(C)CCC1(C)NC(=O)N(CC(=O)c2ccc[nH]2)C1=O (stereo not given)	-13%[15.4 µM]	-1%	-7	?	·	2%
COc1cccc(OCCSc2nnc3sc4ccccc4n23)c1	8%	-3%	8	23	-42*	4%
Cc1ccc(NC(=O)COc2ccc(N(C)C(=O)C(C)(C)C)cc2)cc1S(=O)(=O)N1CCCCC1	-9%	·	6	4	·	35µM*
N#C/C(=C\c1cc(O)c(O)c(O)c1)C(N)=O	4%	-3%	2	-25	-49*	?
O=C1/C(=C/c2ccccn2)SC(=S)N1c1ccc(O)cc1	-42%	8%	-2	5	0	-8%
O=[N+]([O-])c1cccc(C=Nc2cccc3ccccc23)c1O	?	-2%	-30	-15	-14	-23%
O=C(Nc1nc2c(Cl)cccc2s1)c1ccc([N+](=O)[O-])o1	-15%[15.4 µM]	0%	-1	-101*	5	?
COc1ccc(CN2C(=O)c3cccnc3C2=O)cc1S(=O)(=O)N1CCCCC1C (stereo not given)	7.1µM*	7.1µM*	28	-3	-1	29%
COc1ccc(CN=Cc2[nH]c3ccc(Br)c(Cl)c3c2O)cc1	?	8%	4	-18	-30*	10%
O=C(c1cnccn1)N1CCC[C@@]2(CCN(c3ccccn3)C2)C1	·	·	·	·	-1	·
COC(=O)c1c(C)[nH]c(C(=O)C(C)OC(=O)C2CC(=O)N(c3ccc(C)cc3)C2)c1C (stereo not given)	28%	0%	-11	6	·	40µM*
CCOc1ccc(/C=N/NC(=O)c2ccccc2O)cc1CN1CC2CC(C1)c1cccc(=O)n1C2 (stereo not given)	·	0%	·	-19	·	35µM*
